# Results as given in the supplement of paper PMC6992640.
# ± gives the standard deviation of the averaged measurements.
# Experiments:
# Assay in all cases: cell viability (% of vehicle); higher = less cytotoxic
# Conditions in all cases: 10 µM; 72 h
# HCI01 = test system: HCI01 (cells of a triple-negative basal-like breast cancer xenograft)
# HCI03 = test system: HCI03 (cells of an ER-positive luminal breast cancer xenograft)
# HCI09 = test system: HCI09 (cells of a triple-negative luminal androgen receptor type breast cancer xenograft)
# HCI11 = test system: HCI11 (cells of an ER-positive luminal breast cancer xenograft)
# HCI13 = test system: HCI13 (cells of an ER-positive luminal breast cancer xenograft)
# HCI16 = test system: HCI16 (cells of a triple-negative basal-like breast cancer xenograft)
# UCD52 = test system: UCD52 (cells of a triple-negative basal-like breast cancer xenograft)
# WHIM2 = test system: WHIM2 (cells of a triple-negative basal-like breast cancer xenograft)
# WHIM30 = test system: WHIM30 (cells of a triple-negative basal-like breast cancer xenograft)
# 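Note: PDX cells carrying CMV promoter-driven luciferase, viability read as total photon flux per second by IVIS imaging following D-luciferin, vehicle control 0.1% DMSO.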
Structure (SMILES),cell viability (HCI01),cell viability (HCI03),cell viability (HCI09),cell viability (HCI11),cell viability (HCI13),cell viability (HCI16),cell viability (UCD52),cell viability (WHIM2),cell viability (WHIM30)
C[C@]12CC[C@H]3[C@@H](CC[C@@]45O[C@@H]4C(O)=C(C#N)C[C@]35C)[C@@H]1CC[C@@H]2O [Trilostane],131 ± 24,119,90.1 ± 5.6,114,73.7 ± 19,103,115 ± 8.4,115 ± 15,100 ± 15
CN1[C@@H]2C[C@@H](O)C[C@H]1[C@@H]1O[C@@H]12 [Scopine],134 ± 21,138,110 ± 8.5,110,129 ± 14,99,103 ± 18,112 ± 21,144 ± 4
O=C(O)CCCc1ccc(N(CCCl)CCCl)cc1 [Chlorambucil],109 ± 15,179,99.8 ± 1.1,92,113.2 ± 0.69,131,108 ± 4.7,96.7 ± 9.3,126 ± 8.3
CC12CC(=CO)C(=O)CC1CCC1C2CCC2(C)C1CCC2(C)O (centres undefined) [Oxymetholone],114 ± 30,97.8,85 ± 38,86.7,54.8 ± 5.8,124,80.6 ± 3.8,90.9 ± 26,135 ± 1.9
Cc1cccc(C)c1NC(=O)CN1CCCC1=O [Nefiracetam],124 ± 21,128,99.9 ± 6.5,91.9,149 ± 33,113,74.9 ± 0.92,85.6 ± 9.6,165 ± 5.6
C[C@]12COC(=O)C[C@@H]1CC[C@@H]1[C@@H]2CC[C@@]2(C)[C@H]1CC[C@]2(C)O [Oxandrolone],98.9 ± 17,108,107.8 ± 0.62,89.1,147 ± 18,117,95.8 ± 5.3,110 ± 23,110 ± 13
COc1cc2c(cc1OC)C13CCN4CC5=CCOC6CC(=O)N2C1C6C5CC43 (centres undefined) [Brucine],90.3 ± 9.9,132,98.2 ± 29,94.5,106 ± 11,100,106 ± 1.5,83.5 ± 22,96.6 ± 4.8
CN(C)C1C(=O)C(C(N)=O)=C(O)C2(O)C(=O)C3=C(O)c4c(O)cccc4C(C)(O)C3C(O)C12.O.O (centres undefined) [Oxytetracycline Dihydrate],81.3 ± 15,129,111 ± 22,83.1,123.2 ± 0.95,116,95.3 ± 1.7,72.2 ± 15,123.8 ± 0.32
CN(C)C(=O)C(CCN1CCC(O)(c2ccc(Cl)cc2)CC1)(c1ccccc1)c1ccccc1.Cl [Loperamide HCl],102 ± 20,84.8,53.5 ± 15,98.7,79.2 ± 6.6,95.1,49.1 ± 1.4,59.8 ± 8.3,102 ± 9.7
CNC1CC(N)C(O)C(OC2OC(CO)C(O)C3OC4(OC(C(N)CO)C(O)C(O)C4O)OC23)C1O (centres undefined) [Hygromycin B],66.3 ± 21,70.2,122 ± 75,110,114.5 ± 1.1,94.3,87.4 ± 22,97.2 ± 1.2,88.3 ± 23
Br.CN1C2CC(OC(=O)C(CO)c3ccccc3)CC1C1OC12 (centres undefined) [Scopolamine hydrobromide],108 ± 3.9,120,91.5 ± 17,104,83.67 ± 0.26,127,90.98 ± 0.47,122 ± 1.4,133.3 ± 1.1
COc1cc2c(c(OC)c1OC)-c1ccc(OC)c(=O)cc1C(NC(C)=O)CC2 (centres undefined) [Colchicine],141 ± 19,109,120 ± 4.5,102,44.3 ± 2.3,108,146 ± 28,96 ± 9,145 ± 7.8
NC(=O)CN1CC(O)CC1=O (centres undefined) [Oxiracetam],111 ± 16,115,98.3 ± 9.9,71,123 ± 12,126,117 ± 3.4,112 ± 15,134 ± 8.7
CC(C)NCC(O)c1ccccc1Cl.Cl (centres undefined) [Clorprenaline HCL],104 ± 18,121,73.1 ± 30,93.9,83.1 ± 11,104,90.6 ± 16,88.3 ± 13,103 ± 2.4
Cc1cccc(C(C)c2cnc[nH]2)c1C.Cl (centres undefined) [Medetomidine HCl],108 ± 7.7,102,93.2 ± 21,103,100.9 ± 1,95.4,87.4 ± 2.9,89.3 ± 22,113 ± 5.8
CCC[C@H](C)[C@@]1(CC)C(=O)N=C([O-])NC1=O.[Na+] [Pentobarbital sodium salt],86.4 ± 3,105,81.9 ± 8.1,85.2,96.3 ± 17,87,86.6 ± 2.1,96.2 ± 21,99.4 ± 11
Cl.Cn1c(CCCC(=O)O)nc2cc(N(CCCl)CCCl)ccc21 [Bendamustine HCl],98.2 ± 7.3,93.5,95.2 ± 2.5,83.5,94.9 ± 12,77.4,97.9 ± 1.9,71.4 ± 9.1,92.1 ± 14
CN(C)C1C(=O)C(C(N)=O)=C(O)C2(O)C(=O)C3=C(O)c4c(O)cccc4C(C)(O)C3C(O)C12 (centres undefined) [Oxytetracycline (Terramycin)],83 ± 9.9,126,108 ± 23,85.3,115 ± 6.2,122,99.8 ± 2.1,72.1 ± 17,121 ± 4.7
CN1C2CCC1CC(OC(=O)C(CO)c1ccccc1)C2.CN1C2CCC1CC(OC(=O)C(CO)c1ccccc1)C2.O.O=S(=O)(O)O (centres undefined) [Atropine],104 ± 7.5,134,108 ± 16,114,95.4 ± 4.6,101,83.3 ± 5.5,91.6 ± 19,98.4 ± 7.8
O=C(OC1C[N+]2(CCCOc3ccccc3)CCC1CC2)C(O)(c1cccs1)c1cccs1.[Br-] (centres undefined) [Aclidinium Bromide],113 ± 14,131,104 ± 6.3,94.2,185 ± 6.3,93.9,79.7 ± 14,84.7 ± 7.7,106 ± 11

Structure (SMILES),cell viability (HCI01),cell viability (HCI03),cell viability (HCI09),cell viability (HCI11),cell viability (HCI13),cell viability (HCI16),cell viability (UCD52),cell viability (WHIM2),cell viability (WHIM30)
CCC1(c2ccc(N)cc2)CCC(=O)NC1=O (centres undefined) [Aminoglutethimide],108 ± 13,113,103 ± 12,103,112 ± 12,103,93.01 ± 0.41,88.9 ± 8,108 ± 2.7
O=C1CCC2(O)C3Cc4ccc(O)c5c4C2(CCN3CC2CC2)C1O5 (centres undefined) [Naltrexone],111 ± 8.9,121,97.4 ± 10,103,100.1 ± 0.98,93.4,94.5 ± 12,92.4 ± 14,130 ± 23
O=S(=O)(F)Cc1ccccc1,131 ± 25,127,89.27 ± 0.7,92.5,87.2 ± 19,100,106.1 ± 0.78,104 ± 31,111 ± 22
CN1C2CCC1CC(OC(=O)C(CO)c1ccccc1)C2 (centres undefined) [Hyoscyamine],135 ± 14,132,109 ± 16,94.3,145 ± 5.8,118,74.2 ± 7.5,93.8 ± 4,108 ± 3.8
CC(=O)Nc1cc([As](=O)(O)O)ccc1O [Arsonic acid],105 ± 4.4,144,102 ± 22,112,73.2 ± 4.5,105,112 ± 25,101 ± 23,132 ± 15
CC(NC(C)(C)C)C(=O)c1cccc(Cl)c1.Cl (centres undefined) [Bupropion hydrochloride],101 ± 2.5,109,99.6 ± 20,85.6,103 ± 1.1,113,90.5 ± 14,104 ± 5.2,121 ± 10
C[C@@H]1CC[C@H]2[C@@H](C)C(=O)O[C@@H]3OC4(C)CC[C@@H]1[C@]32OO4 [Artemisinine],125 ± 38,139,91.1 ± 1.5,102,95.7 ± 11,153,97.45 ± 0.15,93.9 ± 15,96.3 ± 17
Nc1nc(N)nc(NC2CC2)n1 [Cyromazine],111 ± 13,182,107 ± 1.9,97.8,109 ± 22,134,100 ± 2.3,105 ± 28,154 ± 13
N#Cc1ccccc1-c1cc(-c2ccccn2)cn(-c2ccccc2)c1=O [Perampanel],102 ± 10,89.9,85.1 ± 33,94,83.3 ± 4.5,70.4,79.2 ± 12,89.14 ± 0.86,97 ± 4.1
C[N+](C)(C)CC(=O)O.[Cl-] [Betaine hydrochloride],111 ± 4.8,123,95.3 ± 4.7,103,113 ± 11,122,82 ± 6.6,95.5 ± 6.1,107 ± 2.4
O=c1cccc2n1C[C@@H]1CNC[C@H]2C1 [Cytisine],93.3 ± 12,112,97.8 ± 15,95,106 ± 14,128,90.9 ± 4.7,87.9 ± 19,81.4 ± 3.6
Oc1cc(Cl)ccc1Oc1ccc(Cl)cc1Cl [Triclosan],73.5 ± 14,109,41.7 ± 24,71.7,66.4 ± 20,137,97.1 ± 9.6,49.5 ± 1.1,109.3 ± 1
CC(=O)OC1CC2CCC3C(CCC4(C)C3CC([N+]3(C)CCCCC3)C4OC(C)=O)C2(C)CC1[N+]1(C)CCCCC1.[Br-].[Br-] (centres undefined) [Pancuronium dibromide],99.4 ± 8.2,106,105 ± 2.1,93.3,–,95.5,79.4 ± 3.5,94.3 ± 4.8,103 ± 4.2
NC(Cc1ccc(N(CCCl)CCCl)cc1)C(=O)O (centres undefined) [Melphalan],76 ± 14,116,91.1 ± 6.3,107,77.7 ± 3.6,63.1,75.3 ± 11,58.5 ± 8.7,124 ± 3.2
CCOC(=O)c1cncn1C(C)c1ccccc1.Cl (centres undefined) [Etomidate hydrochloride],137 ± 30,155,125 ± 37,117,–,117,97.3 ± 9.7,145 ± 30,76.4 ± 5.3
CN(C)C(=O)Oc1ccc[n+](C)c1.[Br-] [Pyridostigmine Bromide],104 ± 11,120,103 ± 3.5,92.1,136 ± 13,105,72 ± 2.6,96.8 ± 6.6,101 ± 3.2
C=CCN1CCC23c4c5ccc(O)c4OC2C(=O)CCC3(O)C1C5.Cl (centres undefined) [Naloxone HCl],124 ± 20,125,101 ± 18,93.5,130 ± 23,112,74.1 ± 13,86 ± 15,91.4 ± 2.9
C[N+]1(C)CCCC(OC(=O)C(O)(c2ccccc2)c2ccccc2)C1.[Br-] (centres undefined) [Mepenzolate Bromide],109 ± 6.9,133,103 ± 5.9,108,133 ± 27,108,87.5 ± 8.5,98.1 ± 7.5,128 ± 2.7
O=C(OC1CC2CCC(C1)[N+]21CCCC1)C(O)(c1ccccc1)c1ccccc1.[Cl-] (centres undefined) [Trospium chloride],158 ± 1.6,119,112 ± 5.4,124,157 ± 39,165,101 ± 10,110 ± 14,121 ± 3.2
